# Mot1-301 SUMO – inhibitors of SUMOylation pathway: yeast Mot1-301 growth rescue; S. cerevisiae Mot1-301 growth rescue, ATP luminescence, 38.5C; percent above DMSO median, 100 means doubled; growth rescue, % at 18.8 µM; actives 1% (n = 320,000);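 active means every valid replicate shows activation above 250% relative to neutral control wells; inactive means the rest, any valid replicate at or below 250%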;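 further: OY570 slx delta 5 strain wells were the positive control but not used for scaling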
# NadD inh – inhibitors of Staphylococcus aureus NadD; inhibition, % at 20 µM; purified NadD enzyme, colorimetric absorbance read-out; AID 602399; actives 0.78% (n = 360,000); in the data active means inhibition above about 26%
# Calb FLC – affects C. albicans growth with fluconazole. C. albicans CaCi-2 (fluconazole-resistant clinical isolate) + fluconazole, Alamar Blue growth, 48 h. growth inhibition, % (no concentration beside the values). actives 0.57% (n = 300,000);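 active means growth inhibition above about 58% in most replicates, limit read from the data, passing the limit was not always enough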;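 further: all wells also contain fluconazole at 8 µg/ml as a sub-toxic cotreatment; 0% = median of DMSO wells and 100% = median of geldanamycin control wells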
# FAS TE block – blocks the thioesterase domain of human fatty acid synthase. P49327. recombinant FAS-TE, OMFH fluorogenic substrate, fluorescence endpoint. inhibition, % at 15 µM. actives 0.67% (n = 360,000);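 active means compounds whose normalised, plate-corrected inhibition of enzyme fluorescence in the single-dose primary screen is 50% or more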;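 further: 0% = DMSO with enzyme and 100% = substrate without enzyme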
# Target sequence (P49327 whole entry, looked up, the tested form may be a part): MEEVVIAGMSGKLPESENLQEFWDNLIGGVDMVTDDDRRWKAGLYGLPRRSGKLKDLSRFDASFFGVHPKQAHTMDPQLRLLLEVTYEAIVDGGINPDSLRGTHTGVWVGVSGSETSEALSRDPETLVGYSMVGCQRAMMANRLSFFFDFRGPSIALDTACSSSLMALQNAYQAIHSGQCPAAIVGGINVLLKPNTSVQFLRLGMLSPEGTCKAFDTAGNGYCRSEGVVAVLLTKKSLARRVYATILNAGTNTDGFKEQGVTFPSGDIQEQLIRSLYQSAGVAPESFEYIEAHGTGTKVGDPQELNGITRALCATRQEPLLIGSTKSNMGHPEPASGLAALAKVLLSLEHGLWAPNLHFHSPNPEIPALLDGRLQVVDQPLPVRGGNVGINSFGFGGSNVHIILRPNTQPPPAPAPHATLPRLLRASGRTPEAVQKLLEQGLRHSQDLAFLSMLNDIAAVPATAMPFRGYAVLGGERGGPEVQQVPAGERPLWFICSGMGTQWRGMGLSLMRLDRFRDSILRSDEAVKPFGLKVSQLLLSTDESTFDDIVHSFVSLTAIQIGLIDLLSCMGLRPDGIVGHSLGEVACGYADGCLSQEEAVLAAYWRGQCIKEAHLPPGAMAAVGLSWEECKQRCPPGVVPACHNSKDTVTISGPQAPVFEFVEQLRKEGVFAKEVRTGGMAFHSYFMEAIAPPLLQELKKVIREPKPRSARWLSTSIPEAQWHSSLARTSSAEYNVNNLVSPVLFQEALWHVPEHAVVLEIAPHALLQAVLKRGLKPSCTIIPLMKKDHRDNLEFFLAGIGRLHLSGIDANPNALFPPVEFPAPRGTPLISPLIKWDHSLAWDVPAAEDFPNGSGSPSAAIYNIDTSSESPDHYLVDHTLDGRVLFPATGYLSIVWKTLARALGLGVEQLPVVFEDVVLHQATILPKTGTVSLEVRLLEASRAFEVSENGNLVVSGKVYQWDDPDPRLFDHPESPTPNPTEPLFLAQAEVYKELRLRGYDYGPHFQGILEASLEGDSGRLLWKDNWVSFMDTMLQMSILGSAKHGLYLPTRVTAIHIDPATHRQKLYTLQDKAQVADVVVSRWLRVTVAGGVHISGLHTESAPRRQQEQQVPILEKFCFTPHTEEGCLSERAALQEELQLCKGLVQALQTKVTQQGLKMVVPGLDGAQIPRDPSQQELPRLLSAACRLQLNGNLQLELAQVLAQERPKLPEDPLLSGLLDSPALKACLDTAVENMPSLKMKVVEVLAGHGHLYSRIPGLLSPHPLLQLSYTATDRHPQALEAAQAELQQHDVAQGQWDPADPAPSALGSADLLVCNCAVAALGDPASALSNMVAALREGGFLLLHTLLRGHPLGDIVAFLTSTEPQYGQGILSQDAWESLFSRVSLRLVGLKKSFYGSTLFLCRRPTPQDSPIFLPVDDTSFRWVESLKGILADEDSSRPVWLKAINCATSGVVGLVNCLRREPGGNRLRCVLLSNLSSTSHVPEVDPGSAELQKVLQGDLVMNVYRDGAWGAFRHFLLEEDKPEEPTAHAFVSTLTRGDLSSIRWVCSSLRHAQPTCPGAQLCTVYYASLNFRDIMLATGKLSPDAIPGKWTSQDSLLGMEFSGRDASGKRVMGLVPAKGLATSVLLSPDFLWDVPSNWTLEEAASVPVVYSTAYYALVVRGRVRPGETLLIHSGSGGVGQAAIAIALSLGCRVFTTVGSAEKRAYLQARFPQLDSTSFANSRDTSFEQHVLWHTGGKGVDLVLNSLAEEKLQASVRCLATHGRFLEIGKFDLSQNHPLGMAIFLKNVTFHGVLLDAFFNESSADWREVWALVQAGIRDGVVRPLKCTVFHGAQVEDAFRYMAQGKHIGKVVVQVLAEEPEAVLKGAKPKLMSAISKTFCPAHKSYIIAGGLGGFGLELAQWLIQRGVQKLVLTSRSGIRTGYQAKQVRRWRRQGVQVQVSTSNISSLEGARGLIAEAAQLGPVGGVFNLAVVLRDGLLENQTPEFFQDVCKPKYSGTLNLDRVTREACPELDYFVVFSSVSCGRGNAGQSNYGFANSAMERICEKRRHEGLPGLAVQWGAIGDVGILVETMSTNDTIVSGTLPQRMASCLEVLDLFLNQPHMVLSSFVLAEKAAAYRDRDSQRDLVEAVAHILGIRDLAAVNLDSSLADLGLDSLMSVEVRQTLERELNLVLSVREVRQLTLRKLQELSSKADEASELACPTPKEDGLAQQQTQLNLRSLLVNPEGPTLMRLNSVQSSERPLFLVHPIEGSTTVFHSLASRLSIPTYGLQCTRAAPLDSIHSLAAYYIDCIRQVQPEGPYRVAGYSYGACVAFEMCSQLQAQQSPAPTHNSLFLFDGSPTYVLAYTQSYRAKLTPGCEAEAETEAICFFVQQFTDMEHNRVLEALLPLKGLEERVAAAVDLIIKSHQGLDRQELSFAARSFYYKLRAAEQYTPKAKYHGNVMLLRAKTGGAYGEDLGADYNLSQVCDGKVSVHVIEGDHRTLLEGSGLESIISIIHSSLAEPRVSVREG
# ATG4B inh – blocks human ATG4B protease cleavage of LC3 substrate; actives 0.51% (n = 340,000); Q9Y4P1; AID 504462; ATG4B cleavage of LC3-PLA2, NBD-HPC fluorescence, 1 h; inhibition, % at 8.33 µM; in the data active means inhibition above about 40%
# FAS-TE inh conf – confirmation of human fatty acid synthase thioesterase inhibitors; shares compounds with FAS TE block; inhibition, % at 15 µM; actives 45% (n = 2,300); recombinant FAS-TE, OMFH fluorogenic substrate, fluorescence; AID 624325;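 active means compounds inhibiting the enzyme by at least 50% at 15 µM in any one of the replicates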;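 further: 0% = enzyme with DMSO only and 100% = wells lacking enzyme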
# * marks the source's active call; other numbers are inactive results; x = no result shown. A selection: hits, their analogues and other compounds. The true share with any hit is near 3.1%.
SMILES,Mot1-301 SUMO,NadD inh,Calb FLC,FAS TE block,ATG4B inh,FAS-TE inh conf
O=C(N/N=C/c1ccccn1)c1cccc([N+](=O)[O-])c1,18,-2,-8,-2,-5,x
N#Cc1cc2ccc(N3CCOCC3)cc2cc1C#N,18,6,7,74*,-21,62*
CCCCNC(=O)Cn1c(=O)oc2cc(S(=O)(=O)N3CC(C)CC(C)C3)ccc21 (stereo not given),-4,-8,-5,-1,0,x
O=S(=O)(c1cc(Cl)ccc1Cl)N1CCN2CCCC2C1 (stereo not given),-32,3,1,1,-5,x
Cc1cc(C(=O)N/N=C/c2cc([N+](=O)[O-])ccc2O)c2ccccc2n1,-3,4,24,77*,5,97*
O=C1C(F)=CC(COC(c2ccccc2)(c2ccccc2)c2ccccc2)OC1n1cc(F)c(=O)[nH]c1=O (stereo not given),x,51*,x,70*,-4,52*
O=C(Nc1cccc(F)c1)/C(=C/c1ccco1)NC(=O)c1ccco1,397,1,-2,-8,2,x
CCCCn1nnnc1C(c1cc2ccccc2o1)N1CCN(C(=O)OCC)CC1 (stereo not given),x,-2,x,9,x,x
Cc1cc(C)c(C(=O)COC(=O)c2cc([N+](=O)[O-])ccc2NCCO)cc1C,11,-11,43,52*,8,37*
Cc1ccc([N+](=O)[O-])cc1NC(=O)c1ccccc1,6,-4,-14,16,13,x
COC(=O)c1ccccc1S(=O)(=O)N1CCC(C(=O)OC(C)C(=O)N(C)Cc2ccccc2)CC1 (stereo not given),x,-7,x,0,-1,x
COc1ccc(/C=C(/NC(=O)c2ccc([N+](=O)[O-])cc2)C(=O)NCCCN(C)C)cc1,4,-7,27,71*,5,77*
Cc1nnc(SC(C)C(=O)Nc2ccc3ccccc3c2)[nH]c1=O (stereo not given),-5,-2,3,-1,-12,x
NC(=O)C1CCN(C(=O)c2ccc(NS(=O)(=O)c3ccc(Br)s3)cc2)CC1,x,-3,x,-6,-9,x
COc1ccc(C(=O)N2CCN(CCc3ccccc3)CC2)cc1[N+](=O)[O-],-10,1,18,87*,-6,90*
Cc1ccc(S(=O)(=O)Cn2nnnc2C(C(C)C)N2CCN(c3nc4ccccc4s3)CC2)cc1 (stereo not given),107,20,2,60*,13,41
O=C1c2ccccc2C(c2nnnn2Cc2ccccc2)N1CCc1c[nH]c2ccccc12 (stereo not given),x,-7,x,0,x,x
CC(C)c1ccc(NC(=O)c2snc3ccc(Cl)cc23)cc1,-7,-2,2,58*,-1,34
Cc1ccc(S(=O)(=O)N(C)C)cc1-n1c(SCC(=O)Nc2ccc(F)cc2)nc2ccccc2c1=O,6,3,-7,54*,-11,17
CC(C)CC1NC(=O)c2cc3ccccc3cc2-n2c1nc1ccc(Cl)cc1c2=O (stereo not given),x,18,x,74*,x,30
Cc1ccc(S(=O)(=O)Nc2ccc3c(c2)CC(=O)N([C@H](C)CO)C[C@@H](C)[C@H](CN(C)Cc2ccc(-c4ccccc4)cc2)O3)cc1,-11,8,x,73*,-15,23
O=C(NNC(=S)Nc1ccc(F)cc1)c1cccc([N+](=O)[O-])c1,7,1,-4,6,18,x
CN(C(=O)c1cccc(NC(=O)Cc2cccc(NC(=O)C3CCCN(C(=O)c4ccccc4)C3)c2)c1)C1CCC1 (stereo not given),x,9,x,-6,-14,x
Cc1ccc(Cl)cc1N1CCN(C(=O)C2CCN(S(=O)(=O)c3cccnc3)CC2)CC1,6,1,-1,50*,-23,22
COc1ccc(-n2c(C)cc(/C=C3\SC(=O)NC3=O)c2C)cc1,12,5,-12,4,19,x
O=C(c1ccc(Cl)cc1)[C@@H]1[C@@H]2C(=O)N(c3cccc4ccccc34)C(=O)[C@@H]2C2c3ccccc3C=NN21 (stereo not given in full),-28,23,-16,85*,-4,40
CC(C)OC(=O)/C(C#N)=C/c1cn(C)c2ccccc12,26,-4,3,52*,3,49*
CCOc1ccccc1N(CC)C(=O)c1ccc2c(=O)n3c(nc2c1)CCCCC3,-1,1,-3,57*,15,77*
Cc1cc(C)c(NC(=O)COC(=O)c2cccc3c2C(=O)c2ccccc2C3=O)c(C)c1,-4,8,-2,8,-4,x

# Bioassay records deposited in PubChem by several laboratories.
